Results: PubChem BioAssay (NCI)
Compounds without any hit were thinned out: in the full panel of roughly 79,000, 15% have a hit. No stated cut-off is given here; in the data, active means growth inhibition above about 70%; inactive means the rest.

Tests used:
[1] = NCI Yeast Anticancer Drug Screen. Data for the rad50 strain (AID 155);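 further: 0% = growth of vehicle-only cultures of the same strain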; conditions: S. cerevisiae rad50 strain growth inhibition; at 50.0 µM; hits give high values
In short: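 Inhibition values express reduced yeast growth in compound-treated cultures relative to vehicle-treated controls.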

[2] = NCI Yeast Anticancer Drug Screen. Data for the mec2-1 strain (AID 157); conditions: S. cerevisiae mec2-1 strain, at 50.0 µM, hits give high values
In short: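 mec2-1 yeast strain, carrying an alteration in DNA damage repair or cell cycle control, was exposed to compounds; growth inhibition was measured relative to vehicle-treated controls.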

[3] = NCI Yeast Anticancer Drug Screen. Data for the sgs1 mgt1 strain (AID 161);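 further: 0% = growth of cultures given vehicle only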; conditions: S. cerevisiae sgs1 mgt1 strain, at 50.0 µM, hits give high values
In short: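 Yeast cells carrying a defined DNA-repair defect were exposed to test compounds. Growth inhibition was measured relative to vehicle-treated controls.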

[4] = NCI Yeast Anticancer Drug Screen. Data for the cln2 rad14 strain (AID 165);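 further: 0% = growth equal to vehicle treated cultures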; conditions: S. cerevisiae cln2 rad14 strain, at 50.0 µM, hits give high values
In short: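 Yeast carrying cln2 and rad14 alterations (cell cycle control and DNA damage repair) were exposed to compounds. Growth inhibition was measured against vehicle-treated controls.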

[5] = NCI Yeast Anticancer Drug Screen. Data for the bub3 strain (AID 167); conditions: S. cerevisiae bub3 mutant strain, at 50.0 µM, hits give high values
In short: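 Steps: expose the mutant yeast strain to compound; grow alongside vehicle-treated cultures; measure growth; express inhibition against the vehicle cultures.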

[6] = NCI Yeast Anticancer Drug Screen. Data for the mlh1 rad18 strain (AID 175); conditions: S. cerevisiae mlh1 rad18 strain growth inhibition; at 50.0 µM; hits give high values
In short: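 Growth inhibition of the yeast strain was measured after compound exposure and expressed relative to vehicle-treated controls. The strain carries defined defects in DNA damage repair.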

Measured: growth inhibition

Cc1c[nH]c2nc(C)n(-c3ccc(F)cc3)c(=N)c12
inactive: [1] 4.1% | [2] 2.4% | [3] -9.05% | [4] -14.6% | [5] 5.3% | [6] 5.3%

CC(=O)c1ccc(NC(=O)CSc2nc(C)nc3c2sc(=S)n3-c2ccccc2)cc1
inactive: [1] -15.1% | [2] -10.8% | [3] -0.1% | [4] -24.1% | [5] -8.2% | [6] -22.1%

C=CCC(CNC(C)=O)(C1=CCCCC1)c1ccccc1 (centres undefined)
inactive: [1] 1.95% | [2] 13% | [3] 13.1% | [4] 19.8% | [5] 17.1% | [6] 12.7%

c1ccc(N2N=NC3C4CC(C5COCC54)C32)cc1 (centres undefined)
inactive: [1] 4.6% | [2] -7.1% | [3] -24.9% | [4] -8.55% | [5] 0.65% | [6] -9.25%

CCS(=O)CCC(N)C(=O)O (centres undefined)
inactive: [1] -9.7% | [2] -20.1% | [3] 1.65% | [4] -19.6% | [5] 5.7% | [6] -3.6%

Cc1ncc(N)nc1C
inactive: [1] -5.25% | [2] -15.8% | [3] -26.5% | [4] -35.5% | [5] -22.6% | [6] -43%

CC(=O)NCC1(c2ccccc2)CCN(Cc2ccccc2)CC1
inactive: [1] -6.8% | [2] -17.3% | [3] -11.7% | [4] 5.7% | [5] -17% | [6] -14.2%

COc1ccc2ccc3c(OC(C)=O)ccc(CCN(C)C(C)=O)c3c2c1OC(C)=O
inactive: [1] 19.1% | [2] 25.9% | [3] 18.9% | [4] 31.5% | [5] 2.25% | [6] 4.85%

COC1OC(=O)c2cccc3cccc1c23 (centres undefined)
inactive: [1] -9.3% | [2] -14.8% | [3] -8.2% | [4] -7.5% | [5] -2.4% | [6] -18.7%

COC(=O)c1c([N+](=O)[O-])ncn1[C@H]1OC[C@@H](OC(C)=O)[C@@H](OC(C)=O)[C@@H]1OC(C)=O
inactive: [1] -24.8% | [2] -8.6% | [3] -20.9% | [4] -0.8% | [5] -5.5% | [6] 1.55%

NC(Cc1ccccc1)(C(=O)O)C(=O)O
inactive: [1] -12.7% | [2] 1.45% | [3] -11.4% | [4] -31.8% | [5] -22.1% | [6] 15.7%

c1ccc(C2(c3ccccc3)Oc3ccccc3O2)cc1
inactive: [1] -10.1% | [2] 3.65% | [3] -6.45% | [4] -37.5% | [5] -6.4% | [6] 7.3%

COc1cc(C2c3cc4c(cc3OC(NNC(N)=O)C2C)OCO4)cc(OC)c1OC (centres undefined)
inactive: [1] -4.1% | [2] 6.4% | [3] 6.7% | [4] -19.6% | [5] 11.5% | [6] 10.4%

CCOC(=O)C(CC(Nc1ccccc1)(c1ccccc1)c1ccccc1)c1ccccc1 (centres undefined)
inactive: [1] 21.9% | [2] -8.3% | [3] 4.65% | [4] -35.5% | [5] -3.45% | [6] -0.65%

N#Cc1ccc(N=NN2CCOC2)cc1
inactive: [1] 20.6% | [2] 11.4% | [3] -0.7% | [4] 7.7% | [5] 23% | [6] 44.9%

O=C(O)c1ccncc1S(=O)(=O)O
inactive: [1] -20.6% | [2] -36.2% | [3] -24.3% | [4] -8.4% | [5] -23.5% | [6] -9.9%

CC1(C)COC(c2ccc3ccccc3c2)OC1
inactive: [1] 26% | [2] 10.7% | [3] -6.2% | [4] -21.9% | [5] 35.4% | [6] -5.8%

C=C(C)C1CCC2(C=O)CCC3(C)C(CCC4C5(C)CCC(O)C(C)(C)C5CCC43C)C12 (centres undefined)
inactive: [1] 25.9% | [2] 37% | [3] 25.1% | [4] 15.8% | [5] 26% | [6] 20.8%

Oc1c(O)c(Cc2ccccc2)c(Cc2ccccc2)c(Cc2ccccc2)c1Cc1ccccc1
inactive: [1] 40.7% | [2] -19.8% | [3] 23.3% | [4] -44.2% | [5] -7.15% | [6] 12.8%

CC1CN=C(N(C(=O)Nc2ccc(Cl)cc2)c2cccc(Cl)c2)S1 (centres undefined)
inactive: [1] -30.9% | [2] -13.7% | [3] -50.1% | [4] -8.75% | [5] -14.8% | [6] -52%

CCOc1ccccc1N=Nc1c(C)nn(C(=S)SC)c1OCC
inactive: [1] 22.5% | [2] 18.4% | [3] 26.4% | [4] 30.2% | [5] 14% | [6] 39.2%

CCOC(=O)C(CCC(C)=O)C(=O)OCC
inactive: [1] -1.25% | [2] 12.8% | [3] -6.15% | [4] 24.6% | [5] 5.65% | [6] -19.1%

CC12CCC(C(=O)n3c1nc1ccccc13)C(C)(C)O2 (centres undefined)
inactive: [1] 8.15% | [2] -6.85% | [3] -7.45% | [4] 4% | [5] 4.25% | [6] -12.3%

COC(=O)/C=C(C)/C=C/C1OC(C)OCC1O (centres undefined)
inactive: [1] 7.55% | [2] 2.3% | [3] -3.65% | [4] -8.55% | [5] -5.45% | [6] 5.5%

O=C1CN(C=C(C(=O)c2ccccc2)C(=O)c2ccccc2)C(=S)N1
inactive: [1] -61.5% | [2] -31.7% | [3] -19.2% | [4] -39% | [5] -8.2% | [6] -30.4%

Cc1cc(C)n(/N=C/c2ccccc2)c(=O)c1C#N
inactive: [1] 7.3% | [2] -10.3% | [3] 0.55% | [4] -0.55% | [5] 35.6% | [6] -0.05%

Cc1ccc(CO)cc1
inactive: [1] 13.9% | [2] -6.7% | [3] 21.9% | [4] -5.6% | [5] -2.05% | [6] 21.7%

Cc1cn(C2CC(O)C(CO)C2C)c(=O)[nH]c1=O (centres undefined)
inactive: [1] -7.45% | [2] -11.8% | [3] -17.2% | [4] 5.4% | [5] -11.8% | [6] -24.9%

CCCC(=O)Oc1ccc(C)cc1C(C)(C)C
inactive: [1] 6.65% | [2] -22.2% | [3] -4.95% | [4] 9.5% | [5] -10.2% | [6] 4.25%

CC(O)C(C)(C)O (centres undefined)
inactive: [1] 12.3% | [2] -8.85% | [3] 15.6% | [4] -13.4% | [5] 16.1% | [6] 4.15%

O=C(NC(=O)c1ccccc1Cl)Nc1ccc(C(O)(C(F)(F)F)C(F)(F)F)cc1
inactive: [1] 53.8% | [2] 53.5% | [3] 58.4% | [4] 68.7% | [5] 34.3% | [6] 61.5%

O=C(CCn1ccnc1[N+](=O)[O-])NCCCn1ccnc1[N+](=O)[O-]
inactive: [1] -24.1% | [2] -2.15% | [3] -42.4% | [4] -1% | [5] -34.4% | [6] -52.2%

C=CC(C)(C)C1=CC(=O)C(OC)=CC1=O
inactive: [1] 1.75% | [2] -6.15% | [3] -3.7% | [4] -54.9% | [5] 4.15% | [6] -6.65%

CCCCC1NC(=O)OC1=O (centres undefined)
inactive: [1] -23.6% | [2] -31.4% | [3] -11.2% | [4] 1.9% | [5] -20.2% | [6] -33.4%

Cc1cc(=O)c2c(ccc3c(=O)cc(C)[nH]c32)[nH]1
inactive: [1] -56.8% | [2] -21.2% | [3] -14.3% | [4] -52.2% | [5] -3.1% | [6] 3.25%

Nc1ccn[nH]1
inactive: [1] 5.1% | [2] -0.05% | [3] 0.8% | [4] -2.25% | [5] 18.1% | [6] 1.35%

COC(=O)[C@@H]1CCC(/C(C#N)=C2/CC[C@@H](C(=O)OC)N2)=N1
inactive: [1] 8.45% | [2] 12.6% | [3] 1.2% | [4] -5.1% | [5] 13.2% | [6] 11.1%

Cc1cc(Cl)c(Cl)cc1Cl
inactive: [1] 13% | [2] 5.7% | [3] -6.5% | [4] -4% | [5] -6.35% | [6] 2.3%

Cc1ccc(C)c(CNC(=O)NC(C)(C)C)c1
inactive: [1] -10.2% | [2] -4.25% | [3] -6.65% | [4] -63.8% | [5] -11.2% | [6] -0.75%
